Test [1] is described as follows: BSK_LPS_SRB: Viability Assessment in the BioMAP Diversity Plus: LPS Assay (AID 2283079).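 Further: total protein by sulforhodamine B absorbance as a cytotoxicity measure; measured one day after compound addition; fitted in both directions against DMSO so loss or gain of signal counts.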 Conditions: primary human HUVEC with PBMC. The method, boiled down:
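Co-culture of human umbilical vein endothelial cells and PBMC, read 24 h after dosing. Total protein by 0.1% SRB staining after 10% TCA fixation, absorbance at 560 nm; bidirectional fit against DMSO.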

Read-out in test [2]: Interleukin-1 alpha (IL1a), IL1A (gene 3552)
Description: BSK_LPS_IL1a: BioMAP Diversity Plus: LPS Assay for Interleukin-1 alpha (IL1a) Biomarker Activity (AID 2283080). To be noted: primary human HUVEC with PBMC; actives raise or lower the signal. The method, boiled down: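 Human umbilical vein endothelial cells co-cultured with PBMC and stimulated with LPS; IL-1a measured by ELISA 24 h after dosing. Bidirectional fitting against DMSO; cytotoxicity checked by SRB staining in parallel cultures.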

Read-out in test [3]: Monocyte Chemoattractant Protein-1 (MCP1), CCL2 (gene 6347)
The experiment in a line: BSK_LPS_MCP1: BioMAP Diversity Plus: LPS Assay for Monocyte Chemoattractant Protein-1 (MCP1) Biomarker Activity (AID 2283081). Conditions: primary human HUVEC with PBMC; actives raise or lower the signal. The method, boiled down:
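Human umbilical vein endothelial cells co-cultured with PBMC, LPS-stimulated; secreted MCP-1 measured by ELISA 24 h after compound addition. Bidirectional curve fitting against DMSO baseline; SRB total-protein staining in parallel cultures for cytotoxicity.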

Test [4] is described as follows: BSK_LPS_PGE2: BioMAP Diversity Plus: LPS Assay for Prostaglandin E2 (PGE2) Biomarker Activity (AID 2283082).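 On AC50: secreted prostaglandin E2 measured by ELISA in LPS-stimulated co-culture.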 To be noted: primary human HUVEC with PBMC; actives raise or lower the signal. The method, boiled down:
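Endpoint derived from bidirectional curve fitting versus DMSO of ELISA-measured PGE2 in LPS-stimulated human primary vascular co-culture (HUVEC with PBMC) harvested at 24 h.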

Read-out in test [5]: Macrophage colony-stimulating factor (MCSF), CSF1 (gene 1435)
Description: BSK_LPS_MCSF: BioMAP Diversity Plus: LPS Assay for Macrophage colony-stimulating factor (MCSF) Biomarker Activity (AID 2283083). Conditions: primary human HUVEC with PBMC; actives raise or lower the signal. The method, boiled down:
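HUVEC–PBMC co-culture, M-CSF measured by ELISA 24 h after chemical dosing. Fitted in both directions relative to DMSO as negative control; overt cytotoxicity assessed by SRB total-protein staining in parallel cultures.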

Read-out in test [6]: Tissue Factor, F3 (gene 2152)
Description: BSK_LPS_TissueFactor: BioMAP Diversity Plus: LPS Assay for Tissue Factor Biomarker Activity (AID 2283084). To be noted: primary human HUVEC with PBMC; actives raise or lower the signal. The method, boiled down: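 Human umbilical vein endothelial cells co-cultured with PBMC were dosed with compound. Cell-surface CD142 was measured by ELISA 24 h later. Activity was fitted bidirectionally against DMSO, with SRB total-protein staining in parallel cultures for cytotoxicity.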

Read-out in test [7]: Tumor necrosis factor (Homo sapiens) (UniProt P01375)
Description: BSK_LPS_TNFa: BioMAP Diversity Plus: LPS Assay for Tumour Necrosis Factor alpha (TNFa) Biomarker Activity (AID 2283085).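 On AC50: TNFa protein level quantified by ELISA in the co-culture.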 Conditions: primary human HUVEC with PBMC; actives raise or lower the signal. The method, boiled down: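 Primary human vascular co-culture of HUVEC and PBMC; TNFa ELISA 24 h after treatment, analysed as increase or decrease relative to DMSO control.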

Read-out in test [8]: Vascular cell adhesion molecule 1 (VCAM1), VCAM1 (gene 7412)
The experiment in a line: BSK_LPS_VCAM1: BioMAP Diversity Plus: LPS Assay for Vascular cell adhesion molecule 1 (VCAM1) Biomarker Activity (AID 2283086). Conditions: primary human HUVEC with PBMC; actives raise or lower the signal. The method, boiled down: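 Primary human vascular co-culture (umbilical vein endothelium plus PBMC) stimulated with LPS received chemical; 24 h later VCAM-1 was read by ELISA. Overt cytotoxicity was assessed by sulforhodamine B staining of parallel cultures at the same time point.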

Read-out in another test: CD38, CD38 (gene 952)
The experiment in a line: BSK_SAg_CD38: BioMAP Diversity Plus: SAg Assay for CD38 Biomarker Activity (AID 2283087). To be noted: primary human HUVEC with PBMC; actives raise or lower the signal. The method, boiled down: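 Fluorescence ELISA of cell-surface CD38 served as the read-out, with either increase or decrease fitted against DMSO controls. Cells were a human umbilical vein endothelium plus PBMC co-culture under SEB/TSST-1 stimulation, measured 24 h after dosing.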

Read-out in the next test: CD40, CD40 (gene 958)
The experiment in a line: BSK_SAg_CD40: BioMAP Diversity Plus: SAg Assay for CD40 Biomarker Activity (AID 2283088). Conditions: primary human HUVEC with PBMC; actives raise or lower the signal. The method, boiled down:
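HUVEC plus PBMC co-culture, superantigen-activated, with CD40 read by ELISA 24 h after dosing. Curves fitted in both directions against DMSO. Overt cytotoxicity checked by parallel SRB total-protein staining.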

Structures are written as SMILES. Values joined by “and” are separate entries in the source; they are usually repeats but may differ in a detail not shown here. Equal values may be shown once. More than one record can exist for a structure, and the calls need not agree. Active and inactive are the calls of the source. How the source made its calls: active means hit-call score of the fitted dose curve at least 0.9, where 1 is the maximum; inactive means score below 0.9.

Sequence of Tumor necrosis factor (Homo sapiens) (P01375 whole entry, looked up): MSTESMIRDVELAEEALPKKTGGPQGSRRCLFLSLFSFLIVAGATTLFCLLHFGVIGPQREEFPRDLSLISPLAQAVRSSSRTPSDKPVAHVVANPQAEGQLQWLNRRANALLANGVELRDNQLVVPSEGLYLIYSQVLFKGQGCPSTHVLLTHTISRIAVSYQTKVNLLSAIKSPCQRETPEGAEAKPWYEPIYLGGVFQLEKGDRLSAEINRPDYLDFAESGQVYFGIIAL

`CCOP(=S)(OCC)Oc1ccc(S(C)=O)cc1` (configuration not stated): the outcome in [1], in test [2], in test [3], in test [4], in test [5] and in [6] was inactive. In addition, the outcome in test [7] is “inactive”; in test [8] it was “inactive”; in the test with CD38, CD38 (gene 952) it was “inactive”.
Consider `O=[N+]([O-])c1ccc(O)c([N+](=O)[O-])c1`, for which the outcome in test [1], in test [2], in [4], in test [5], in test [6] and in [7] was inactive. Besides, the outcome was “inactive” with CD38, CD38 (gene 952) and “inactive” with CD40, CD40 (gene 958).
`C=C(C)C(=O)[O][Sn]([CH2]CCC)([CH2]CCC)[CH2]CCC`: the AC50 was 0.148 µM (active) in test [1]; 0.148 µM (active) in test [2]; 0.148 µM (active) in test [5]; 0.148 µM (active) in [6]; 340 nM (active) in [7]; 0.248 µM (active) with CD38, CD38 (gene 952). In the test with CD40, CD40 (gene 958), the AC50 was 0.148 µM (active). For the same compound, the result in test [4] was inactive.
Consider `NC(=S)Nc1ccccc1`, for which the result in test [1], in [2], in test [4], in test [5], in [6] and in test [7] was inactive. The outcome is “inactive” with CD38, CD38 (gene 952) and “inactive” with CD40, CD40 (gene 958).
In the case of `OCc1ccco1`, the result in test [1], in test [2], in [3], in [4], in test [5] and in [6] was inactive. In addition, the outcome is “inactive” in test [7]; “inactive” in [8]; “inactive” with CD38, CD38 (gene 952); “inactive” with CD40, CD40 (gene 958).
Turning to `CC(C)(OO)c1ccccc1`, the result in test [1], in test [2], in test [4], in test [5], in test [6] and in [7] was inactive. Moreover, the result with CD38, CD38 (gene 952) was inactive.
Turning to `COc1cc(-c2ccc(N)c(OC)c2)ccc1N`, the outcome is “inactive” in test [1]; “inactive” in test [2]; “inactive” in test [5]; “inactive” in test [6]; “inactive” in test [7]; “inactive” with CD38, CD38 (gene 952). The AC50 in [4] was 3.63 µM (active) and 9 µM (active); in [5], 19.2 µM (active); in test [6], 19.2 µM (active).
Consider `CC(=O)OC(c1ccccc1)C(Cl)(Cl)Cl` (configuration not stated), for which the AC50 in test [2] was 17.6 µM (active). Besides, the outcome was “inactive” in test [2]; “inactive” in test [4]; “inactive” in test [5]; “inactive” in test [6]; “inactive” in test [7]; “inactive” with CD38, CD38 (gene 952). Also, the result with CD40, CD40 (gene 958) was inactive.
As for `O=C(O)C(F)(F)C(F)(F)C(F)(F)C(F)(F)C(F)(F)C(F)(F)C(F)(F)C(F)(F)C(F)(F)C(F)(F)F`, the AC50 was 29.6 µM (active) in test [2]; 22.3 µM (active) in test [4]; 31.4 µM (active) in test [5]; 30.2 µM (active) in test [6]; 31.4 µM (active) and 4.39 µM (active) and 4.42 µM (active) in [7]; 37.4 µM (active) in the test with CD38, CD38 (gene 952). The outcome in [2] was “inactive”; in test [4], “inactive”; in test [5], “inactive”; in test [6], “inactive”; with CD38, CD38 (gene 952), “inactive”.
Turning to `COc1cc(OC)nc(NC(=O)NS(=O)(=O)c2ncccc2C(=O)N(C)C)n1`, the outcome in test [1], in [2], in [3], in test [4], in test [5] and in [6] was inactive. Further, the outcome was “inactive” in test [7]; “inactive” in test [8]; “inactive” in the test with CD38, CD38 (gene 952).
As for `NC(=O)O`, the result in test [1], in test [2], in test [4], in [5], in test [6] and in test [7] was inactive. The outcome in test [8] is “inactive”; with CD38, CD38 (gene 952), “inactive”.
For `Oc1c(I)cc(I)cc1I`, the outcome in test [2], in test [3], in [4], in test [6] and in test [7] was inactive. In addition, the AC50 in [5] is 31.1 µM (active); in test [8] it was 14.3 µM (active); with CD38, CD38 (gene 952) it was 25.4 µM (active).
For `O=Cc1cccc(Oc2ccccc2)c1`, the outcome in test [1], in test [2], in test [4], in test [5], in test [6] and in [7] was inactive. The outcome is “inactive” in test [8] and “inactive” with CD38, CD38 (gene 952).
Take `CCOP(=S)(OCC)SCCS(=O)(=O)CC`: the result in [1], in test [2], in [4], in [5], in test [6] and in [7] was inactive. Also, the outcome with CD38, CD38 (gene 952) was “inactive”; in the test with CD40, CD40 (gene 958) it was “inactive”.
As to `COP(=S)(OC)Oc1ccc(S(=O)(=O)N(C)C)cc1`, the result in [1], in test [3], in test [4], in test [5], in test [6] and in [7] was inactive. Also, the outcome with CD38, CD38 (gene 952) was inactive. Moreover, the AC50 in [2] is 0.0677 µM (active).

These data come from PubChem BioAssay (EPA / NIEHS).
